# Structures can show the parent of a compound that is named as a salt.
# Key:
# Settings in all cases: compound concentration in added solution (µM; 5 µl added to 20 µl cells): 10; 18 h
# [1] = test system: A431; assay: LBPA endosome anti-LBPA integrated intensity (sum per cell), Z-score; higher = more LBPA staining
# In short: (§1)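 Per-cell integrated LBPA or filipin intensity, whole-cell or within LBPA endosomes, is expressed as Z-scores normalised in AcuityXpress. HeLa MZ or A431 cells, 3,500 per well in 20 µl, sat on 5 µl of 10 µM compound solution in duplicate 384-well imaging plates for 18 h. They were then fixed in 4% PFA, stained, imaged in four 20× fields per well and segmented using MetaXpress.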
# [2] = test system: HeLa MZ; assay: as above
# In short: as §1
# [3] = test system: A431; assay: whole-cell filipin (free cholesterol) integrated intensity, Z-score; higher = more cholesterol staining
# In short: as §1
# [4] = test system: HeLa MZ; assay: as above
# In short: as §1
# [5] = test system: A431; assay: filipin (cholesterol) integrated intensity within LBPA endosomes, Z-score; higher = more cholesterol in LBPA endosomes
# In short: as §1
# [6] = test system: HeLa MZ; assay: as above
# In short: as §1
SMILES,LBPA endosome anti-LBPA integrated intensity (z-score) [1],LBPA endosome anti-LBPA integrated intensity (z-score) [2],whole-cell filipin (z-score) [3],whole-cell filipin (z-score) [4],filipin (z-score) [5],filipin (z-score) [6]
Nc1ccc(C(=O)NCC(=O)O)cc1 [Aminohippuric acid],-0.53,-0.169,-0.32,-0.186,-0.48,-0.359
N=C(NCCCCCCNC(=N)NC(=N)Nc1ccc(Cl)cc1)NC(=N)Nc1ccc(Cl)cc1 [Chlorhexidine],-0.526,-0.794,-1.08,-1.91,-0.271,-0.107
CC(=O)OCC(=O)[C@@]1(O)CC[C@H]2[C@@H]3CCC4=CC(=O)C=C[C@]4(C)[C@@]3(F)[C@@H](O)C[C@@]21C [Isoflupredone acetate],-0.244,-0.851,-0.383,-0.16,-0.17,-0.357
CC(=O)OCC1=C(C(=O)O)N2C(=O)[C@@H](NC(=O)Cc3cccs3)[C@H]2SC1 [Cephalothin sodium salt],-0.468,-0.884,-0.46,-0.115,-0.456,-0.652
CN(C)CCN(Cc1ccccc1)c1ccccn1 [Tripelennamine hydrochloride],-0.213,1.28,0.0432,0.362,-0.29,0.335
O=C(O)Cc1sc(-c2ccccc2)nc1-c1ccc(Cl)cc1 [Fentiazac],-0.661,-1.44,-0.809,-0.504,-0.591,-0.756
C[C@]12CC[C@@H]3c4ccc(O)cc4C[C@@H](CCCCCCCCC[S+]([O-])CCCC(F)(F)C(F)(F)F)[C@H]3[C@@H]1CC[C@@H]2O (stereo not given in full) [Fulvestrant],1.44,1.71,1.52,1.48,1.64,2.16
O=C1NCCN1c1ncc([N+](=O)[O-])s1 [Niridazole],-0.413,0.107,-0.918,-0.144,-0.517,-0.432
CC(C)C(=O)Nc1ccc([N+](=O)[O-])c(C(F)(F)F)c1 [Flutamide],-0.32,0.353,-0.407,-0.0656,-0.384,-0.392
CNCCCC12CCC(c3ccccc31)c1ccccc12 [Maprotiline hydrochloride],1.93,0.295,1.09,1.4,2.92,3.38
CO[C@H]1/C=C/O[C@@]2(C)Oc3c(C)c(O)c4c(O)c(c5c(nc6cc(C)ccn65)c4c3C2=O)NC(=O)/C(C)=C\C=C\[C@H](C)[C@H](O)[C@@H](C)[C@@H](O)[C@@H](C)[C@H](OC(C)=O)[C@@H]1C [Rifaximin],-0.465,-0.154,0.151,0.344,-0.307,-0.143
CC(C)(O)c1ccccc1CC[C@@H](SCC1(CC(=O)O)CC1)c1cccc(/C=C/c2ccc3ccc(Cl)cc3n2)c1 [Montelukast],-0.42,0.903,-0.0363,0.0687,-0.415,-0.392
CN(C)CCOC1=Cc2ccccc2Sc2ccc(Cl)cc21 [Zotepine],3.49,1.41,1.18,-0.352,3.08,1.71
CO[C@H]1/C=C/O[C@@]2(C)Oc3c(C)c(O)c4c(O)c(c(/C=N/N5CCN(C)CC5)c(O)c4c3C2=O)NC(=O)/C(C)=C\C=C\[C@H](C)[C@H](O)[C@@H](C)[C@@H](O)[C@@H](C)[C@H](OC(C)=O)[C@@H]1C [Rifampicin],-0.422,-0.231,-0.651,-0.372,-0.402,-0.338
CCCNCC(O)COc1ccccc1C(=O)CCc1ccccc1 (stereo not given) [Propafenone hydrochloride],3.53,1.93,2.04,1.83,2.65,2.28
Nc1nc(N)nc(-c2cc(Cl)ccc2Cl)n1 [Irsogladine maleate],-0.232,0.679,-0.0416,0.316,-0.334,-0.292
CC(C)(C)NCC(O)c1cc(O)cc(O)c1 (stereo not given) [Terbutaline hemisulfate],-0.651,-1.35,-0.395,-0.481,-0.593,-0.644
CO[C@H]1/C=C/O[C@@]2(C)Oc3c(C)c(O)c4c(O)c(c(/C=N/N5CCN(C6CCCC6)CC5)c(O)c4c3C2=O)NC(=O)/C(C)=C\C=C\[C@H](C)[C@H](O)[C@@H](C)[C@@H](O)[C@@H](C)[C@H](OC(C)=O)[C@@H]1C [Rifapentine],-0.344,-0.538,-0.546,-0.401,-0.461,-0.486
CCN(CC)CCNC(=O)c1ccc(N)cc1 [Procainamide hydrochloride],-0.492,0.0584,-0.628,0.713,-0.428,-0.159
Clc1cccc(Cl)c1NC1=NCCN1 [Clonidine hydrochloride],-0.318,-0.0581,-0.585,-0.0901,-0.436,-0.268
COc1ccc2cc([C@H](C)C(=O)O)ccc2c1 [Naproxen],-0.53,-0.655,-0.923,-0.439,-0.525,-0.644
Cc1cccc(N(C)C(=S)Oc2ccc3ccccc3c2)c1 [Tolnaftate],0.133,0.375,-0.581,-0.535,-0.301,-0.655
COc1ccc(C(=O)c2ccccc2)c(O)c1 [Oxybenzone],-0.5,-0.722,-0.24,0.387,-0.525,-0.452
OC(CCN1CCCC1)(c1ccccc1)C1CCCCC1 (stereo not given) [Procyclidine hydrochloride],-0.0883,0.3,0.506,0.736,0.0344,0.437
Cc1nc2ccccn2c(=O)c1CCN1CCC(C(=O)c2ccc(F)cc2)CC1 [Pirenperone],1.82,2.56,1.36,1.21,1.54,2.01

SMILES,LBPA endosome anti-LBPA integrated intensity (z-score) [1],LBPA endosome anti-LBPA integrated intensity (z-score) [2],whole-cell filipin (z-score) [3],whole-cell filipin (z-score) [4],filipin (z-score) [5],filipin (z-score) [6]
CN1CC2c3ccccc3Oc3ccc(Cl)cc3C2C1 (stereo not given) [Asenapine maleate],2.13,2,0.865,-0.413,1.3,0.927
COc1cc(N)c(Cl)cc1C(=O)NC1CCN(CCCOc2ccc(F)cc2)CC1OC (stereo not given) [Cisapride],0.467,0.977,-0.114,0.308,0.0889,0.672
CCOC(=O)c1ccc(OC(=O)CCCCCNC(=N)N)cc1 [Gabexate mesilate],-0.44,0.019,0.196,0.0139,-0.481,-0.456
CCCCOc1cc(C(=O)NCCN(CC)CC)c2ccccc2n1 [Dibucaine],2.05,2.71,2.14,1.5,2.29,2.2
NC1CCN(c2nc3c(cc2F)c(=O)c(C(=O)O)cn3-c2ccc(F)cc2F)C1 (stereo not given) [Tosufloxacin hydrochloride],-0.551,-1.59,-0.466,-1.51,-0.679,-0.966
Fc1ccc([C@@H]2CCNC[C@H]2COc2ccc3c(c2)OCO3)cc1 [Paroxetine Hydrochloride],–,0.516,–,-0.28,–,2.03
CC1=C(/C=C/C(C)=C/C=C/C(C)=C\C(=O)O)C(C)(C)CCC1 [Isotretinoin],-0.383,-0.562,-0.622,-0.961,-0.488,-0.54
CN[C@H]1CC[C@@H](c2ccc(Cl)c(Cl)c2)c2ccccc21 [Sertraline],–,-0.719,–,0.938,–,3.15
CC(C[N+](C)(C)C)OC(N)=O (stereo not given) [Bethanechol chloride],-0.55,-0.64,-0.316,-0.111,-0.415,-0.495
COc1cc([C@@H]2c3cc4c(cc3[C@@H](O[C@@H]3O[C@@H]5CO[C@@H](C)O[C@H]5[C@H](O)[C@H]3O)[C@H]3COC(=O)[C@H]23)OCO4)cc(OC)c1O [Etoposide],-0.699,–,2.27,–,-0.718,–
CC(CN(C)C)CN1c2ccccc2Sc2ccccc21 (stereo not given) [Trimeprazine tartrate],3.47,–,1.36,–,2.12,–
CC[C@H]1OC(=O)[C@H](C)[C@@H](O[C@H]2C[C@@](C)(OC)[C@@H](O)[C@H](C)O2)[C@H](C)[C@@H](O[C@@H]2O[C@H](C)C[C@H](N(C)C)[C@H]2O)[C@](C)(O)C[C@@H](C)C(=O)[C@H](C)[C@@H](O)[C@]1(C)O [Erythromycin],0.476,-0.196,0.409,-0.0449,0.977,0.203
NC[C@H]1O[C@H](O[C@H]2[C@H](O[C@@H]3O[C@H](CO)[C@@H](O)[C@H]3O)[C@@H](O)[C@H](N)C[C@@H]2N)[C@H](N)[C@@H](O)[C@@H]1O [Ribostamycin sulfate salt],-0.548,1.92,-0.165,2.24,-0.516,-0.59
CCN(CC)C(=S)SSC(=S)N(CC)CC [Disulfiram],–,0.205,–,0.0194,–,-0.407
CC1(C)O[C@@H]2C[C@H]3[C@@H]4C[C@H](F)C5=CC(=O)C=C[C@]5(C)[C@@]4(F)[C@@H](O)C[C@]3(C)[C@]2(C(=O)CO)O1 [Fluocinolone acetonide],-0.172,-0.371,0.258,0.13,-0.163,-0.367
CCN(CC)CCNc1ccc(CO)c2sc3ccccc3c(=O)c12 [Hycanthone],5.49,–,2.31,–,2.68,–
O=C(NCC1CCCCN1)c1cc(OCC(F)(F)F)ccc1OCC(F)(F)F (stereo not given) [Flecainide acetate],0.848,1.72,1.08,0.76,0.948,0.836
O=c1[nH]cc(F)c(=O)[nH]1 [5-fluorouracil],-0.738,–,0.716,–,-0.862,–
CC(NCCC(c1ccccc1)c1ccccc1)c1ccccc1 (stereo not given) [Fendiline hydrochloride],–,1.29,–,0.948,–,2.94
O=C1NCCN1CCN1CCC(c2cn(-c3ccc(F)cc3)c3ccc(Cl)cc23)CC1 [Sertindole],–,0.384,–,-0.48,–,2.2
O=C(O)COC(=O)Cc1ccccc1Nc1c(Cl)cccc1Cl [Aceclofenac],-0.449,-0.174,-0.423,-0.27,-0.383,-0.402
CC(COc1ccccc1)N(CCCl)Cc1ccccc1 (stereo not given) [Phenoxybenzamine hydrochloride],-0.295,-0.519,-0.105,0.141,-0.396,-0.505
CC(C)n1c(/C=C/C(O)CC(O)CC(=O)O)c(-c2ccc(F)cc2)c2ccccc21 (stereo not given) [Fluvastatin sodium salt],–,-1.11,–,-0.754,–,-0.372
CO[C@H]1/C=C/O[C@@]2(C)Oc3c(C)c(O)c4c(c3C2=O)C2=NC3(CCN(CC(C)C)CC3)NC2=C(NC(=O)/C(C)=C\C=C\[C@H](C)[C@H](O)[C@@H](C)[C@@H](O)[C@@H](C)[C@H](OC(C)=O)[C@@H]1C)C4=O [Rifabutin],-0.125,1.08,0.49,0.136,-0.0844,0.633
CN[C@@H]1[C@H](O[C@H]2[C@H](O[C@H]3[C@H](O)[C@@H](O)[C@H](NC(=N)N)[C@@H](O)[C@@H]3NC(=N)N)O[C@@H](C)[C@]2(O)CO)O[C@@H](CO)[C@H](O)[C@H]1O [Dihydrostreptomycin sulfate],-0.602,-1.07,-1,-0.938,-0.56,-0.704
